Active and inactive are the calls of the source. Unless noted, how the calls were made is not given here.

Assay [1] concerns Wnt5a (protein binding on small-molecule microarray). Put plainly: small molecules binding Wnt5a protein – biophysical, small-molecule microarray, 635/667 nm fluorescence, primary screen (AID 1142).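 Further: fluorescence read at 667 nm with signal to noise per printed feature.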 The settings on record: 635 nm fluorescence, higher = more signal.
The nature of assay [2]: ATP-based viability of Huh7 replicon cells – cell-based, CellTiter-Glo luminescence, basal, 48 h, cytotoxicity control for HCV replication inhibitor project, primary screen (AID 1143).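 Further: Huh7 hepatoma cells carrying a hepatitis C replication reporter with no stimulus; test concentration not given here.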 To be noted: higher = more signal, called active from +8 up or from −8 down. In general terms: Replicon systems follow genome replication, usually without infectious particles.
Assay [3] is described as follows: Pseudomonas biofilm growth suppression – PAO1 strain, BacTiter-Glo luminescence, LB-PBS, primary screen (AID 1144). To be noted: P. aeruginosa PAO1 biofilm, 12 h, higher = more signal.
A short description of assay [4]: basal CRE-LacZ reporter activity in PC12 – cell-based, unstimulated, primary screen (AID 1145). To be noted: no forskolin, luminescence, 4.5 h, higher = more signal, called active from +8 up or from −8 down.
Assay [5] can be described thus: forskolin-driven CRE-LacZ activity in PC12 – cell-based, CRE-LacZ reporter, forskolin-stimulated, primary screen (AID 1146).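 Further: PC12 cells with 6xCRE LacZ reporter stimulated by forskolin 10 µM; beta-galactosidase reporter signal reflecting CREB driven transcription.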 The settings on record: luminescence, 4.5 h, higher = more signal, called active from +8 up or from −8 down.
Assay [6] concerns the target Streptavidin (Streptomyces avidinii) (UniProt P22629). The experiment in a line: compounds binding control protein streptavidin – biophysical, small-molecule microarray, 635/667 nm fluorescence, artefact control for SMM compound annotation, primary screen (AID 1147).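 Further: signal reflects streptavidin binding to arrayed compounds as a control protein.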 To be noted: higher = more signal.
The nature of assay [7]: probe aInhba binding on compound microarray – biochemical, small-molecule microarray, 635/667 nm fluorescence, primary screen (AID 1148).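 Further: score merges 667nm spot fluorescence with signal-to-noise for antibody binding to printed compounds.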 To be noted: higher = more signal.
Assay [8] concerns the target Torsin-1A (Homo sapiens) (UniProt O14656). The experiment in a line: TOR1A wild-type binding on microarray – cell lysate, small-molecule microarray, lysate, 635/667 nm, primary screen (AID 1149). To be noted: COS7 hTOR1A-WT lysate, 635 nm fluorescence, higher = more signal.
Assay [9] has the same target. Put plainly: torsin A mutant lysate binding on microarrays – cell lysate, small-molecule microarray, COS7 lysate, 635/667 nm fluorescence, primary screen (AID 1150).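 Further: score pools 667 nm emission and signal to noise measuring lysate protein binding.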 To be noted: COS7 hTOR1A mutant lysate, 635 nm fluorescence, higher = more signal.
The subject of assay [10] is Sonic hedgehog protein (Shh). Put plainly: Sonic hedgehog microarray binding compounds – biochemical, small-molecule microarray, 635/667 nm fluorescence, primary screen (AID 1151).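 Further: Shh protein binding to compounds spotted on small-molecule microarray slides; score combines spot fluorescence intensity with signal-to-noise across triplicate slides.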 The settings on record: 635 nm fluorescence, higher = more signal.

Sequence of Torsin-1A (Homo sapiens) (O14656 whole entry, looked up): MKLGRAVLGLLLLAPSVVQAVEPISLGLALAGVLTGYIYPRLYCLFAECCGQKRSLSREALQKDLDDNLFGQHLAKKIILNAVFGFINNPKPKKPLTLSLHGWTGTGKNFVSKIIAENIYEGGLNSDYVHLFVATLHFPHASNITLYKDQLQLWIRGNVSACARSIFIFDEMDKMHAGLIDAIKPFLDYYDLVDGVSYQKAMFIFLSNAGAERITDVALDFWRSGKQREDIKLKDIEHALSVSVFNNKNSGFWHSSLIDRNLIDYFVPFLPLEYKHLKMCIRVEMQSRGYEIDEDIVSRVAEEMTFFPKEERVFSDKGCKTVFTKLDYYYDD
Sequence of Streptavidin (Streptomyces avidinii) (P22629 whole entry, looked up): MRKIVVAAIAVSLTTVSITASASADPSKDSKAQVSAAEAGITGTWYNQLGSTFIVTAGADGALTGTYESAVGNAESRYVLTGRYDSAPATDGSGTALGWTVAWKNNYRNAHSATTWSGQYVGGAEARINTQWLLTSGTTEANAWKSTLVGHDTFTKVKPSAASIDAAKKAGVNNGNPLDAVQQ

Take `Cc1ccc(S[C@]2(C(=O)NCC(F)(F)F)CC(=O)N(Cc3ccccc3C(F)(F)F)[C@@H]2c2ccc(CO)cc2I)cc1`: the composite z-score was -0.0722 in [1]; -0.619 in [6]; -0.024 in assay [7]; -2.42 with Torsin-1A (Homo sapiens) [8]; -1.67 with Torsin-1A (Homo sapiens) [9]; -0.402 in assay [10]. Besides, the z-score in assay [2] was -1.26 (inactive); in assay [3], -0.235 (inactive); in assay [4] it was -0.671 (inactive); in assay [5], 0.622 (inactive).
Turning to `CCOC(=O)C[C@H]1[C@H](OC(=O)c2ccccc2-c2ccccc2)[C@@H](NC(=O)c2ccc(-c3ccccc3)cc2)c2cc(OCCCO)ccc2N1C(=O)c1ccc2ccccc2n1`, the composite z-score in [1] was 0.0868; in [6], 0.245; in [7], -0.106; in the assay with Torsin-1A (Homo sapiens) [8], 0.306; with Torsin-1A (Homo sapiens) [9] it was 0.554; in assay [10], 0.701. Also, the z-score in [2] was 0.0395 (inactive); in [3] it was -0.437 (inactive); in assay [4], -0.686 (inactive); in assay [5] it was 0.254 (inactive).
Turning to `COCCOC(=O)N1C(=O)[C@@]2(c3cc(C#CC4=CCCCC4)ccc31)[C@H](c1ccc(OCCO)cc1)N1[C@H](c3ccccc3)[C@H](c3ccccc3)OC(=O)[C@H]1[C@@H]2C(=O)NC[C@H](O)c1ccccc1`, the composite z-score in assay [1] worked out at 0.552; in assay [6], 0.785; in assay [7], 0.801; with Torsin-1A (Homo sapiens) [8] it was 0.818; in the assay with Torsin-1A (Homo sapiens) [9], 0.51; in assay [10], 1.85. For the same compound, the z-score in assay [2] is -2.18 (inactive); in assay [3] it was 0.698 (inactive); in assay [4], 0.354 (inactive); in [5] it was -0.224 (inactive).
As to `[N-]=[N+]=Nc1ccccc1[C@H]1OC(c2ccc(OCCCO)cc2)=N[C@@]1(Cc1ccccc1)C(=O)N1CCCCC1`, the composite z-score was determined as 1.57 in [1]; 1.16 in [6]; 0.395 in [7]; 0.728 with Torsin-1A (Homo sapiens) [8]; 0.373 with Torsin-1A (Homo sapiens) [9]; 0.021 in [10]. Also, the z-score in [2] was -3.95 (inactive); in assay [3] it was -0.21 (inactive); in [4], 0.722 (inactive); in [5], -0.585 (inactive).
For the compound `COc1ccc([Si](C)(C)[C@H]2[C@H](CC(=O)N(CCO)Cc3ccccc3)O[C@@]3(C(=O)N(Cc4cccc(N5CCOC5=O)c4)c4ccccc43)[C@@H]2C)cc1`, the composite z-score is -0.031 in assay [1]; 0.0212 in assay [6]; -0.0523 in assay [7]; 0.898 in the assay with Torsin-1A (Homo sapiens) [8]; 0.931 in the assay with Torsin-1A (Homo sapiens) [9]; 1.22 in [10]. Further, the z-score was -4.86 (inactive) in [2], -0.388 (inactive) in assay [3], 1.27 (inactive) in [4] and -0.863 (inactive) in [5].
On to `CN(C)C(=O)[C@]1(CCS(=O)(=O)c2ccccc2)N=C(c2ccc(OCCCO)cc2)O[C@@H]1c1ccccc1N=[N+]=[N-]`, for which the composite z-score in assay [1] was found to be 0.758; in [6], 2.06; in assay [7], 0.246; in the assay with Torsin-1A (Homo sapiens) [8] it was 1.42; with Torsin-1A (Homo sapiens) [9] it was 1.78; in [10], 0.605. The z-score was -2.79 (inactive) in assay [2], 0.0474 (inactive) in assay [3], 1.92 (inactive) in assay [4] and -0.977 (inactive) in [5].
On to `CO[C@]12C=C(Br)[C@@H](C[C@@H]1c1cccc(C)c1)[C@@]1(CO1)C2=O`, for which the composite z-score is -0.161 in assay [1]; -0.433 in assay [6]; -0.154 in assay [7]; -0.436 in the assay with Torsin-1A (Homo sapiens) [8]; -0.407 with Torsin-1A (Homo sapiens) [9]; 0.841 in assay [10]. Also, the z-score in assay [2] was -0.795 (inactive); in assay [3] it was -0.863 (inactive); in assay [4] it was 0.223 (inactive); in [5], 5.27 (inactive).
For `COc1cc(OC)c(C(O)C2C=CC3C(=O)N(c4ccccc4)C(=O)C3N2Nc2ccccc2)cc1Br` (stereo not given), the composite z-score in assay [1] was -0.0276; in assay [6], 1.24; in assay [7] it was 0.0155; in the assay with Torsin-1A (Homo sapiens) [8], -0.162; in the assay with Torsin-1A (Homo sapiens) [9] it was 0.282; in assay [10], -0.381. Besides, the z-score is -1.12 (inactive) in assay [2], -0.415 (inactive) in assay [3], 0.0501 (inactive) in assay [4] and -0.434 (inactive) in [5].
On to `Cc1cc(C)c(C(O)C2C=CC3C(=O)NC(=O)C3N2Nc2ccc(Cl)cc2Cl)c(C)c1` (stereo not given), for which the composite z-score was 0.0976 in assay [1]; 1.64 in [6]; 0.249 in assay [7]; 0.148 in the assay with Torsin-1A (Homo sapiens) [8]; 0.697 in the assay with Torsin-1A (Homo sapiens) [9]; -0.684 in assay [10]. Besides, the z-score is -0.943 (inactive) in assay [2], -0.882 (inactive) in [3], -0.329 (inactive) in assay [4] and -0.496 (inactive) in assay [5].
`COCCOC(=O)N1C(=O)[C@@]2(c3cc(C#Cc4ccc(OC)cc4)ccc31)[C@H](C(=O)Nc1nc3ccccc3s1)[C@H]1C(=O)O[C@H](c3ccccc3)[C@H](c3ccccc3)N1[C@@H]2c1ccc(OCCO)cc1`: the composite z-score in assay [1] was 0.755; in [6], 1.12; in assay [7], 0.246; in the assay with Torsin-1A (Homo sapiens) [8] it was -0.129; with Torsin-1A (Homo sapiens) [9], 0.337; in assay [10] it was 1.84. In addition, the z-score in [2] was -1.12 (inactive); in assay [3] it was 0.133 (inactive); in assay [4], 0.757 (inactive); in [5] it was 0.442 (inactive).
`O=C1NC(=O)C2C1C=CC(C(O)c1cccc3ccccc13)N2Nc1ccc(Cl)cc1Cl` (stereo not given): the composite z-score in assay [1] was 0.288; in [6], 0.984; in assay [7], 0.153; with Torsin-1A (Homo sapiens) [8], -0.616; with Torsin-1A (Homo sapiens) [9], 1.01; in [10], -0.325. Also, the z-score in assay [2] was -1.96 (inactive); in [3], -0.329 (inactive); in assay [4], -0.14 (inactive); in [5], -0.572 (inactive).
Turning to `COC(=O)[C@@]1(Cc2ccccc2)[C@H]2c3cc(C(=O)N(C)C)n(Cc4c(CO)[nH]cc(C)c4=O)c3C[C@H]2CN1C(=O)c1ccccc1`, the composite z-score in assay [1] was 0.259; in assay [6] it was 0.0174; in assay [7], -0.0963; with Torsin-1A (Homo sapiens) [8], 0.376; with Torsin-1A (Homo sapiens) [9] it was 0.478; in assay [10], -0.842. Also, the z-score in assay [2] is 0.229 (inactive); in [3], 0.268 (inactive); in assay [4], -0.568 (inactive); in assay [5], 0.977 (inactive).
With `COc1cc(CO)cc(I)c1O[C@H]1C=C(C(=O)NCCO)C[C@@H](NCc2ccc(F)cc2)[C@@H]1O`, the composite z-score in [1] was 0.617; in assay [6], -0.156; in assay [7], -0.101; in the assay with Torsin-1A (Homo sapiens) [8], 0.0626; in the assay with Torsin-1A (Homo sapiens) [9], 0.0975; in assay [10], 0.591. Moreover, the z-score was -1.76 (inactive) in [2], -0.613 (inactive) in assay [3], 10 (active) in assay [4] and -1.05 (inactive) in assay [5].
As for `COc1ccc([Si](C)(C)[C@@H]2[C@@H](CCn3cc([C@H](O)c4ccccc4)nn3)O[C@]3(C(=O)N(Cc4ccc(N5CCC5=O)cc4)c4ccccc43)[C@H]2C)cc1`, the composite z-score in [1] is 0.512; in [6], -0.105; in assay [7], -0.184; in the assay with Torsin-1A (Homo sapiens) [8], 2.13; in the assay with Torsin-1A (Homo sapiens) [9], 0.269; in assay [10], 2.02. Besides, the z-score in [2] was -2.65 (inactive); in assay [3], -1.38 (inactive); in assay [4], 1.03 (inactive); in [5], 0.355 (inactive).

Source of the values: PubChem BioAssay.
